Laboratory results as given in PubChem BioAssay (EPA / NIEHS).
Inconclusive results are not listed. Calls of active or inactive are those of the source. Rule for the calls, unless noted: active = hit-call score of the fitted dose curve at least 0.9, where 1 is the maximum; inconclusive = response in the unintended direction; inactive = score below 0.9.

Experiments:
[1] = ATG_TCF_b_cat_CIS: Attagene CIS-FACTORIAL HepG2 Assay for human T-Cell-Factor with beta-catenin (TCF/b-cat) (AID 2282965; active = hit-call score of the fitted dose curve at least 0.9, where 1 is the maximum; inactive = score below 0.9); details: HepG2 TCF/beta-catenin cis-reporter transcription, actives raise or lower the signal
Method in brief: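 Endogenous TCF/LEF activity read as reporter transcript level via RT-PCR and capillary electrophoresis fluorescence in transfected HepG2, 24 h exposure; gain or loss of signal fitted against DMSO controls.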

[2] = ATG_TAL_CIS: Attagene CIS-FACTORIAL HepG2 Assay for human TAL Basal Promoter (AID 2282966; active = hit-call score of the fitted dose curve at least 0.9, where 1 is the maximum; inactive = score below 0.9;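 note: background control endpoint measuring basal TAL promoter reporter mRNA not a specific factor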); details: HepG2 Attagene cis-factorial TAL promoter reporter; actives raise or lower the signal
Method in brief: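 After 24 hours of chemical exposure, transfected HepG2 cells yielded RNA that was converted to 6-FAM-labelled, HpaI-digested reporter fragments for capillary electrophoresis. Values derive from bidirectional fitting against DMSO controls.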

[3] = ATG_TGFb_CIS: Attagene CIS-FACTORIAL HepG2 Assay for human Transforming Growth Factor (TGF) (AID 2282967; active = hit-call score of the fitted dose curve at least 0.9, where 1 is the maximum; inactive = score below 0.9); details: HepG2 Attagene CIS TGFb reporter, mRNA transcription; actives raise or lower the signal
Method in brief: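 HepG2 cells transiently transfected with cis-promoter-driven multiplexed reporter units; 24 h compound exposure. Reporter mRNA measured by RT-PCR, 6-FAM labeling, HpaI digestion and capillary electrophoresis; bidirectional fit versus DMSO baseline.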

[4] = ATG_VDRE_CIS: Attagene CIS-FACTORIAL HepG2 Assay for human Vitamin D Receptor Element (VDRE) (AID 2282968; active = hit-call score of the fitted dose curve at least 0.9, where 1 is the maximum; inactive = score below 0.9); details: HepG2 VDRE cis-reporter transcription, actives raise or lower the signal
Method in brief: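 Measures endogenous factor activity through cis-element-driven reporter transcripts in transiently transfected HepG2. Cells are treated 24 h; reporter mRNA is quantified by RT-PCR and capillary electrophoresis; fitting is bidirectional.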

[5] = molecular target: Estrogen receptor (Homo sapiens) (UniProt P03372); experiment: ATG_ERa_TRANS: Attagene TRANS-FACTORIAL HepG2 Assay for human Estrogen Receptor alpha (ERa) (AID 2282970); details: HepG2 Attagene TRANS ERa GAL4 reporter, mRNA
Method in brief: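 Liver-derived HepG2 cells expressing chimeric nuclear receptor-Gal4 proteins from transient transfection were exposed for 24 hours. Gain of reporter mRNA signal versus DMSO, read by capillary electrophoresis of FAM-labelled PCR products, was recorded.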

[6] = molecular target: X-box-binding protein 1 (Homo sapiens) (UniProt P17861); experiment: ATG_Xbp1_CIS: Attagene CIS-FACTORIAL HepG2 Assay for human X-box Binding Protein 1 (XBP1) (AID 2282972; active = hit-call score of the fitted dose curve at least 0.9, where 1 is the maximum; inactive = score below 0.9); details: HepG2 XBP1 cis-element reporter, Attagene multiplex; actives raise or lower the signal
Method in brief: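 Human hepatoma HepG2, cis-element reporter system, 24 h treatment; mRNA quantified by RT-PCR/CE fluorescence; fit relative to DMSO.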

[7] = ATG_M_19_TRANS: Attagene TRANS-FACTORIAL HepG2 Assay for M19 Transcription Factor (Internal Marker) (AID 2282974); details: HepG2 Attagene TRANS-FACTORIAL M19 internal marker reporter
Method in brief: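 HepG2 cells transiently transfected with multiple GAL4-UAS reporter transcription units were exposed to chemicals for 24 h. Reporter mRNA was read by RT-PCR, 6-FAM primer extension, HpaI digestion and capillary electrophoresis; gain of signal fitted relative to DMSO.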

[8] = ATG_GAL4_TRANS: Attagene TRANS-FACTORIAL HepG2 Assay for GAL4 (Internal Marker) (AID 2282976); details: HepG2 Attagene TRANS GAL4 internal marker reporter
Method in brief: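 First, HepG2 cells were transfected with reporter units under GAL4-UAS control. Next, they were treated with chemical for 24 h. Finally, RNA was reverse-transcribed, PCR-amplified, FAM-labelled and resolved by capillary electrophoresis, with induction scored against DMSO.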

[9] = molecular target: Glucocorticoid receptor (Homo sapiens) (UniProt P04150); experiment: ATG_GR_TRANS: Attagene TRANS-FACTORIAL HepG2 Assay for human Glucocorticoid Receptor (GR) (AID 2282978); details: HepG2 Attagene TRANS GR reporter, mRNA transcription;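 note: activators score as hits since higher reporter transcript over DMSO is fitted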
Method in brief: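 HepG2 cells transiently transfected with multiplexed reporter units in which chimeric NR-GAL4 proteins drive GAL4-UAS reporters; 24 h compound exposure. Reporter mRNA measured by RT-PCR, 6-FAM labelling, HpaI digestion and capillary electrophoresis; gain-of-signal fitted versus DMSO.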

[10] = molecular target: Bile acid receptor (Homo sapiens) (UniProt Q96RI1); experiment: ATG_FXR_TRANS: Attagene TRANS-FACTORIAL HepG2 Assay for Farnesoid X Receptor (FXR) (AID 2282979); details: HepG2 Attagene TRANS FXR-GAL4 reporter transcription;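 note: hits raise reporter mRNA above DMSO so AC50 marks FXR activation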
Method in brief: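 Transient transfection of HepG2 with multiplexed GAL4-UAS reporter units; exogenous FXR-GAL4 chimera. Dose 24 h → TriZol RNA → oligo(dT) RT → PCR, 6-FAM primer extension, HpaI cut → CE. Gain vs DMSO.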

[11] = molecular target: Hepatocyte nuclear factor 4-alpha (Homo sapiens) (UniProt P41235); experiment: ATG_HNF4a_TRANS: Attagene TRANS-FACTORIAL HepG2 Assay for human Hepatocyte Nuclear Factor 4 alpha (HNF4a) (AID 2282982); details: HepG2 HNF4a transactivation reporter, mRNA readout
Method in brief: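 Multiplexed reporter assay: transfected HepG2, 24 h exposure, total RNA → oligo(dT) RT → PCR → 6-FAM extension → HpaI digest → CE fluorescence. DMSO = negative control.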

[12] = ATG_M_06_TRANS: Attagene TRANS-FACTORIAL HepG2 Assay for M06 Transcription Factor (Internal Marker) (AID 2282983); details: HepG2 Attagene TRANS M06 internal marker reporter
Method in brief: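 Background control endpoint: reporter mRNA from transiently transfected HepG2 after 24 h dosing, detected by RT-PCR with capillary electrophoresis fluorescence. Analysed for gain versus DMSO.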

[13] = molecular target: Transcriptional activator Myb (Homo sapiens) (UniProt P10242); experiment: ATG_Myb_CIS: Attagene CIS-FACTORIAL HepG2 Assay for human Myeloblastosis (Myb) Proto-Oncogene Transcription Factor (AID 2282986; active = hit-call score of the fitted dose curve at least 0.9, where 1 is the maximum; inactive = score below 0.9); details: HepG2 Attagene CIS-FACTORIAL Myb reporter transcription; actives raise or lower the signal
Method in brief: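 HepG2 cells were transiently transfected with cis-regulated multiple reporter transcription units reflecting endogenous Myb activity, then exposed to compound for 24 hours. Reporter mRNA was measured by RT-PCR with capillary electrophoresis; bidirectional fitting versus DMSO baseline.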

[14] = molecular target: Steroid hormone receptor ERR1 (Homo sapiens) (UniProt P11474); experiment: ATG_ERRa_TRANS: Attagene TRANS-FACTORIAL HepG2 Assay for human Estrogen-Related Receptor alpha (ERRa) (AID 2282971); details: HepG2 Attagene TRANS reporter, ERRa transactivation
Method in brief: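 Reporter transcript induction was quantified by RT-PCR and capillary electrophoresis of FAM-labelled, HpaI-cut products after 24 h treatment of HepG2 cells carrying transiently transfected GAL4-UAS reporter units and an exogenous ERRa-Gal4 fusion; activity scored as increase over DMSO.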

[15] = molecular target: Estrogen-related receptor gamma (Homo sapiens) (UniProt P62508); experiment: ATG_ERRg_TRANS: Attagene TRANS-FACTORIAL HepG2 Assay for human Estrogen-Related Receptor gamma (ERRg) (AID 2282977); details: HepG2 Attagene TRANS reporter, ERRg transactivation;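 note: hits increase reporter signal over DMSO so potencies reflect activators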
Method in brief: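 Readout: fluorescent reporter-mRNA fragments resolved by capillary electrophoresis after RT-PCR and HpaI cut. Cells: transiently transfected HepG2 carrying GAL4-UAS reporters driven by exogenous NR-Gal4 chimeras, dosed 24 h. Activity fitted upward relative to DMSO baseline.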

[16] = molecular target: Oxysterols receptor LXR-alpha (Homo sapiens) (UniProt Q13133); experiment: ATG_LXRa_TRANS: Attagene TRANS-FACTORIAL HepG2 Assay for human Liver X Receptor alpha (LXRa) (AID 2282980); details: HepG2 Attagene TRANS reporter, LXRa transactivation
Method in brief: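 Transfect HepG2 with GAL4-UAS multiplex reporter constructs (TRANS format, chimeric receptor-GAL4); treat 24 h; extract RNA, reverse-transcribe, PCR-amplify, FAM-label, HpaI-digest; resolve fragments by capillary electrophoresis. Upward response vs DMSO.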

[17] = molecular target: Oxysterols receptor LXR-beta (Homo sapiens) (UniProt P55055); experiment: ATG_LXRb_TRANS: Attagene TRANS-FACTORIAL HepG2 Assay for human Liver X Receptor beta (LXRb) (AID 2282981); details: HepG2 Attagene TRANS GAL4-LXRb reporter, mRNA
Method in brief: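 After 24 h of chemical treatment, transfected HepG2 cells yield total RNA; reporter cDNA is PCR-amplified, FAM-labelled, HpaI-cut and run on capillary electrophoresis. Signal reflects chimeric LXRb-Gal4 activity on GAL4-UAS reporters.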

[18] = ATG_M_32_TRANS: Attagene TRANS-FACTORIAL HepG2 Assay for M32 Transcription Factor (Internal Marker) (AID 2282984); details: HepG2 Attagene TRANS M32 internal marker reporter;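 note: transcript level of a background control reporter unit measured by RT-PCR and capillary electrophoresis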
Method in brief: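 Cell-based TRANS-format assay in HepG2: exogenous chimeric GAL4 reporter units transiently expressed, compounds applied 24 h. Reporter mRNA detected by RT-PCR plus capillary electrophoresis; this readout is an internal background marker.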

[19] = molecular target: Nuclear receptor subfamily 4 group A member 2 (Homo sapiens) (UniProt P43354); experiment: ATG_NURR1_TRANS: Attagene TRANS-FACTORIAL HepG2 Assay for human Nuclear Receptor Related Protein 1 (NURR1) (AID 2282985); details: HepG2 Attagene TRANS reporter, mRNA readout
Method in brief: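 Measures transcriptional activation by an exogenous NR-Gal4 chimera in transfected HepG2 liver cells. After 24 h, reporter RNA is reverse-transcribed, amplified and resolved by capillary electrophoresis; DMSO defines baseline.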

Measured: AC50

Nuclear receptor subfamily 4 group A member 2 (Homo sapiens), sequence (P43354 whole entry, looked up, the tested form may be a part): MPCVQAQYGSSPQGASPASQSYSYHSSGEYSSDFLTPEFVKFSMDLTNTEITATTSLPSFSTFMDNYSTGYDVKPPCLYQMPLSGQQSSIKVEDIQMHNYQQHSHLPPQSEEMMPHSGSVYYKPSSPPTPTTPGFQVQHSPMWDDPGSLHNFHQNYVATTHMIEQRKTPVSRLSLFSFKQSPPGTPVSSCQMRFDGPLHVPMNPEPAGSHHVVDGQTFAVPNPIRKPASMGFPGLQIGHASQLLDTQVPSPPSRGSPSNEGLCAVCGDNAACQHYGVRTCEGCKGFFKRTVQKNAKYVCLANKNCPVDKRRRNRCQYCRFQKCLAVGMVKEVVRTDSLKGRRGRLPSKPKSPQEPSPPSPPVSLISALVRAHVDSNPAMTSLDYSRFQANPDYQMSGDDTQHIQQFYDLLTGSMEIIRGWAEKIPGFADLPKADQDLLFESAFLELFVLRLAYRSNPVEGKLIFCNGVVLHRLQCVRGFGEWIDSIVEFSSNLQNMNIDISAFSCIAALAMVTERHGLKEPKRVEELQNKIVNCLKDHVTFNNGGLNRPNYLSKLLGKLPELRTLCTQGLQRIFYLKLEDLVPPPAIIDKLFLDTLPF
Glucocorticoid receptor (Homo sapiens), sequence (P04150 whole entry, looked up, the tested form may be a part): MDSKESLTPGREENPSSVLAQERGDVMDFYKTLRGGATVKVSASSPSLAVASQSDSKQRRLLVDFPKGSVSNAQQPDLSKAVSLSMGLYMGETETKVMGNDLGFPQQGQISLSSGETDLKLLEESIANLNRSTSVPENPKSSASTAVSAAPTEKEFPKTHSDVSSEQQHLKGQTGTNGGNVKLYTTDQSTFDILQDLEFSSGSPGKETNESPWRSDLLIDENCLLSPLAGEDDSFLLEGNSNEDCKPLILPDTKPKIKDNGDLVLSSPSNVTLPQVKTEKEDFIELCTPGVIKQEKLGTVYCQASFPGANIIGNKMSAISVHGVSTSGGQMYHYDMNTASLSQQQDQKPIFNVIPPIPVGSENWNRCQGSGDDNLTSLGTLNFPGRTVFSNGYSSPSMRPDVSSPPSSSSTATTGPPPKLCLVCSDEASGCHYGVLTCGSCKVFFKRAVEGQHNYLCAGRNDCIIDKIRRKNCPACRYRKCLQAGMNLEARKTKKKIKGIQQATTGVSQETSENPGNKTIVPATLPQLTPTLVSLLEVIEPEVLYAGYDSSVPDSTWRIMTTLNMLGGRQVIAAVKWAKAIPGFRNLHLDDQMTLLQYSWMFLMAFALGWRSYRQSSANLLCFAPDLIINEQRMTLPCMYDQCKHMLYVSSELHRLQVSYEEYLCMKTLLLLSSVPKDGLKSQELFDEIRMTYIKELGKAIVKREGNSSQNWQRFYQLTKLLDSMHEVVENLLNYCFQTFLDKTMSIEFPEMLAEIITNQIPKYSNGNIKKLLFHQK
Steroid hormone receptor ERR1 (Homo sapiens), sequence (P11474 whole entry, looked up, the tested form may be a part): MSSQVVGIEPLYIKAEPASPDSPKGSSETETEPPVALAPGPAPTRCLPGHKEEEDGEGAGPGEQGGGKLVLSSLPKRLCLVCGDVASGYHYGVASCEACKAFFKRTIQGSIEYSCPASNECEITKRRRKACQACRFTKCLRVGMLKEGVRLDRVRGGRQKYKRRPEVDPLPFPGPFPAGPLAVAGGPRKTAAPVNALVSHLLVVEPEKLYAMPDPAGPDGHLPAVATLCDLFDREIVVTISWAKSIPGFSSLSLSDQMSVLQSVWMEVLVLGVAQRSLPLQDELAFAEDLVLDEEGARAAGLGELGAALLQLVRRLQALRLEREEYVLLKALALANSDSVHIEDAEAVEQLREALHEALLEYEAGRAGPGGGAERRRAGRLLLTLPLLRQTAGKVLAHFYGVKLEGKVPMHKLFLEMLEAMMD
Oxysterols receptor LXR-alpha (Homo sapiens), sequence (Q13133 whole entry, looked up, the tested form may be a part): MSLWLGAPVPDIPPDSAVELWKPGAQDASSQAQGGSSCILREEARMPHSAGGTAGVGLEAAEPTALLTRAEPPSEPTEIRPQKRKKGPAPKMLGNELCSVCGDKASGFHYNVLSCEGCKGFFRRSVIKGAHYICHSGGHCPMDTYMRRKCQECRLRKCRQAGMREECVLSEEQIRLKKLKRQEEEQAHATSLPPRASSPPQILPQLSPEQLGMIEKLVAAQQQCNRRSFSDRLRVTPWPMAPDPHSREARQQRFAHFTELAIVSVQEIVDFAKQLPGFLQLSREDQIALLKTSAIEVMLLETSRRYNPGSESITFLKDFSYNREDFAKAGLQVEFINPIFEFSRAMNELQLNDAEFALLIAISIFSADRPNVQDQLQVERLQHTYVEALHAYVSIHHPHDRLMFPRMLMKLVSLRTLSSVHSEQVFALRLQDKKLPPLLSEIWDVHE
Estrogen receptor (Homo sapiens), sequence (P03372 whole entry, looked up, the tested form may be a part): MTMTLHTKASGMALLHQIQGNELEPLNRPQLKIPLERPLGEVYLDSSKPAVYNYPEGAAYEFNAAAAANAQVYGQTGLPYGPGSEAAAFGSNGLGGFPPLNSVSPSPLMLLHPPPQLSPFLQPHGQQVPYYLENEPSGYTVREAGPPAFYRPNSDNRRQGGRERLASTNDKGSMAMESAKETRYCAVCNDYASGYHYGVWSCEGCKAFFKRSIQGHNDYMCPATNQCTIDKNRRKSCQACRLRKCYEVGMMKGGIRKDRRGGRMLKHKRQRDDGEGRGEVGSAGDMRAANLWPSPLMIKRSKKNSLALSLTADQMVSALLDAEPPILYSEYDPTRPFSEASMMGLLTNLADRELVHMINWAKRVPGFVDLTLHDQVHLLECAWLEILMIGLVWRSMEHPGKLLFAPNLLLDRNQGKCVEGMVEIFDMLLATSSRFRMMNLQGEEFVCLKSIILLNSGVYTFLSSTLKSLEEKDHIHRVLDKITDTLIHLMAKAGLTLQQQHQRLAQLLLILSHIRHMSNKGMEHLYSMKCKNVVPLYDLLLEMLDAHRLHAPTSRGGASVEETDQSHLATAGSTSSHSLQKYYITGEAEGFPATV
Hepatocyte nuclear factor 4-alpha (Homo sapiens), sequence (P41235 whole entry, looked up): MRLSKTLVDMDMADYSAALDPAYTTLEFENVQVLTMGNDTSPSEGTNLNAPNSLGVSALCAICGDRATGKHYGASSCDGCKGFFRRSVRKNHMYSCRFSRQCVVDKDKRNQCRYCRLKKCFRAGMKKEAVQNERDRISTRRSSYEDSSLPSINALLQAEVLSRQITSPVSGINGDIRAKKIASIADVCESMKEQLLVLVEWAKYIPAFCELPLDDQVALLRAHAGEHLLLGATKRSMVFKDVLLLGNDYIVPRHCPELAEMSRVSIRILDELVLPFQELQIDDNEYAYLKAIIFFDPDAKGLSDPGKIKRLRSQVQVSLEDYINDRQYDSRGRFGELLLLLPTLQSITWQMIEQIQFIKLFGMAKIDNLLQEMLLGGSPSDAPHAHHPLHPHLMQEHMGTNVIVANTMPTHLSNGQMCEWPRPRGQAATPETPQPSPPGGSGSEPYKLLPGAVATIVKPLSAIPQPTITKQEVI
Estrogen-related receptor gamma (Homo sapiens), sequence (P62508 whole entry, looked up, the tested form may be a part): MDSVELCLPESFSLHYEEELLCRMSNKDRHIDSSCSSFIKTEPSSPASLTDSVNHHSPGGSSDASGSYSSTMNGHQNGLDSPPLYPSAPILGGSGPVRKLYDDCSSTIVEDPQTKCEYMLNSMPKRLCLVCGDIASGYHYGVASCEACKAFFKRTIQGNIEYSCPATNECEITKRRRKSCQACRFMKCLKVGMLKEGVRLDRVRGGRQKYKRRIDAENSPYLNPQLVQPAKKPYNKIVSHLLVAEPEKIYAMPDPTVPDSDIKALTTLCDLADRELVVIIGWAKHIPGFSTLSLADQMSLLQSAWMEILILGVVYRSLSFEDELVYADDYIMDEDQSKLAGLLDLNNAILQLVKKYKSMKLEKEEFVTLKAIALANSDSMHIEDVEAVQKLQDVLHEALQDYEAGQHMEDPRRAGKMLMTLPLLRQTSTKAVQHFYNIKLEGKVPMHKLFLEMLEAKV
Oxysterols receptor LXR-beta (Homo sapiens), sequence (P55055 whole entry, looked up, the tested form may be a part): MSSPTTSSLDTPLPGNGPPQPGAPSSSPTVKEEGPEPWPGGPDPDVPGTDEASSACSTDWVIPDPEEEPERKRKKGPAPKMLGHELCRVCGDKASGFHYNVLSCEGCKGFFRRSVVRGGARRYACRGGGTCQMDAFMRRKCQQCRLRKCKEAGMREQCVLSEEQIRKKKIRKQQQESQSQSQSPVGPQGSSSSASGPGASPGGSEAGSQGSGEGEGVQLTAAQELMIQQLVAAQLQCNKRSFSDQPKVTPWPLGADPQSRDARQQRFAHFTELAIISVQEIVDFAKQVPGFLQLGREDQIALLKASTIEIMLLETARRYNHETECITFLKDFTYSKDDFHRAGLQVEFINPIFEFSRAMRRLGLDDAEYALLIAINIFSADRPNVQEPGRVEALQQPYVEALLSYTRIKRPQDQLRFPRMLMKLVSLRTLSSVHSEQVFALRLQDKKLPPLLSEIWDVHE
X-box-binding protein 1 (Homo sapiens), sequence (P17861 whole entry, looked up): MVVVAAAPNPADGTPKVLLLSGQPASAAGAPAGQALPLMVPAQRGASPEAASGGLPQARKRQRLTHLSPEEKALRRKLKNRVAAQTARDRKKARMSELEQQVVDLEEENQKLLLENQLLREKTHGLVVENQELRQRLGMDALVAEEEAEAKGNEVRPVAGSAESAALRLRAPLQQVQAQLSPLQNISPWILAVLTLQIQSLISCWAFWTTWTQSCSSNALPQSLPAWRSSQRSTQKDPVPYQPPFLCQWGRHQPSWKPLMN
Bile acid receptor (Homo sapiens), sequence (Q96RI1 whole entry, looked up, the tested form may be a part): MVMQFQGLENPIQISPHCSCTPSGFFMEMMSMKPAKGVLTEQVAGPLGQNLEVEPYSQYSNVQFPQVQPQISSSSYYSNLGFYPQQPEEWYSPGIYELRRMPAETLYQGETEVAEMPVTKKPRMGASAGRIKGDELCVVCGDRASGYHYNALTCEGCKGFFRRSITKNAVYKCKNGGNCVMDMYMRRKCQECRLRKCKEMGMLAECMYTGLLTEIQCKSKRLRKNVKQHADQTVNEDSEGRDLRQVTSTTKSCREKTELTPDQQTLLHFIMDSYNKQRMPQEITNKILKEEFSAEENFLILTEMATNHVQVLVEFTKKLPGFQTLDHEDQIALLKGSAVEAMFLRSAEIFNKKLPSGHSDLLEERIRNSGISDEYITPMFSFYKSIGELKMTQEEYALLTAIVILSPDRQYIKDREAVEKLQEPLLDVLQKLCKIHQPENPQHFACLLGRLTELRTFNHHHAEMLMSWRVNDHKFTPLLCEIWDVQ

CC=CC(=O)OCC(C)C
not listed: [14] | [15] | [16] | [17] | [18] | [19]
inactive: all other assays above

COC(=O)CC(C)CCC=C(C)C (centres undefined)
not listed: [7] | [12] | [18] | [19]
inactive: all other assays above

CCCCCCCCCCCC(=O)N(C)CC(=O)O
not listed: [7] | [10] | [11] | [14] | [15] | [16] | [17] | [19]
inactive: all other assays above

CCCCOC(=O)CCC(C)=O
not listed: [8] | [10] | [12] | [14] | [15] | [17]
inactive: all other assays above

O=C(O)/C=C/c1ccccc1
inactive: [1] | [2] | [3] | [4] | [6] | [8] | [12] | [18] | [19] | [13]
active: [5] 61.7 µM

CCCCCCOc1ccc(N)cc1
not listed: [7] | [8] | [9] | [11] | [15] | [16] | [17] | [19]
inactive: all other assays above

CN1CCN(C)CC1
not listed: [8] | [12] | [14] | [15] | [16] | [18] | [19]
inactive: all other assays above

CC(Cl)COP(=O)(OCC(C)Cl)OCC(C)Cl (centres undefined)
active: [4] 3.75 µM
not listed: [8] | [10] | [11] | [12] | [16] | [17]
inactive: all other assays above

O=C(O[C@@H]1Cc2c(O)cc(O)cc2O[C@@H]1c1cc(O)c(O)c(O)c1)c1cc(O)c(O)c(O)c1
active: [1] 36 µM
not listed: [7] | [9] | [10] | [11] | [14] | [15]
inactive: all other assays above

C=C(C)C(=O)OCC(O)COc1ccc(C(C)(C)c2ccc(OCC(O)COC(=O)C(=C)C)cc2)cc1 (centres undefined)
active: [4] 9.75 µM | [6] 26.3 µM | [19] 27.4 µM | [13] 158 µM
inactive: [1] | [2] | [3] | [7] | [8] | [15] | [11] | [18]

Oc1ccc(/C=C/c2cc(O)cc(O)c2)cc1
inactive: [2] | [3] | [4] | [8] | [10] | [16] | [12] | [13]
active: [1] 27.3 µM | [5] 6 µM
